We go through 62 compounds from PubChem BioAssay AID1220 (Sanford-Burnham Center for Chemical Genomics, 2008).

In all, about 190,000 compounds went through this assay and about 1,300 (0.68%) were called active. What follows is part of a selection rich in actives, with near analogues and random picks from the rest. A number with no mark means an inactive call. Cut-off read from the data, not from the text of the source: active = inhibition above about 50%; inactive = the rest.

For orientation: inhibition means the change of the read-out against control, counted positive when it falls.

Mannose-6-phosphate isomerase (Homo sapiens), sequence (P34949 whole entry, looked up): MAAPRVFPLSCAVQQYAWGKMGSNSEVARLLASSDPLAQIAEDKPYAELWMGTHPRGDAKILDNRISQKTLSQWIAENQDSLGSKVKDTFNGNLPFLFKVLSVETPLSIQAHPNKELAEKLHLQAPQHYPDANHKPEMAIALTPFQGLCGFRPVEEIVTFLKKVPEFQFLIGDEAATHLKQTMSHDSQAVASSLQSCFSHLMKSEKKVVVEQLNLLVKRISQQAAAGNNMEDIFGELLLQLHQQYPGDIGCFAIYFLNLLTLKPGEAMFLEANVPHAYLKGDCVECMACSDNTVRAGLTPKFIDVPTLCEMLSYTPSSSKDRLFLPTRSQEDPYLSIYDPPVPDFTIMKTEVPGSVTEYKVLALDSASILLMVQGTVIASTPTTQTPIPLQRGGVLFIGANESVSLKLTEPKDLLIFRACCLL

This assay concerns the target Mannose-6-phosphate isomerase (Homo sapiens) (UniProt P34949). The assay can be described thus: human PMI inhibitors, high substrate, primary screen, biochemical, fluorescence intensity, high mannose 6-phosphate (AID 1220). The settings on record: recombinant PMI enzyme, coupled fluorescence intensity; at 20 µM; hits give high values.
With `COc1ccc(C2C3=C(Nc4ncnn42)c2ccccc2CC3)cc1OC` (configuration not stated), the inhibition was 38.6%.

On to `O=C(c1cccnc1)N1C2C=CC(C2)C1(C(F)(F)F)C(F)(F)F` (configuration not stated), for which the inhibition was -7.8%.

As for `Oc1ccc2ccccc2c1Br`, the inhibition was 52.5% (active).

Consider `c1cc2c3c(cccc3c1)C(N1CCCCCC1)=N2`, for which the inhibition is 12.7%.

Turning to `O=C(CNc1ccc2ccccc2c1)NNC1=NCCC1`, the inhibition is 52.9% (active).

`Cc1ccc(C)c(N=Cc2cc3c(cc2[N+](=O)[O-])OCO3)c1`: the inhibition is 41.6%.

For the compound `COc1ccc(C(=O)c2ccc(OC)c3cccc(O)c23)cc1OC`, the inhibition is 14.7%.

With `OCc1ccc(O)c2ncccc12`, the inhibition is 28.8%.

As to `O=C(NCc1ccc(Cl)cc1)c1ccc(-c2ccccc2C(F)(F)F)o1`, the inhibition was 2.3%.

In the case of `CNCc1ccccc1Sc1cc(O)ccc1O`, the inhibition is 41.3%.

In the case of `CCOc1ccc(N=C(NN)c2ccc3ccccc3n2)cc1`, the inhibition is -57.4%.

With `Cc1ccc2cccc(OC(=O)c3ccc4c(c3)OCCO4)c2n1`, the inhibition was 54% (active).

For the compound `CC(=O)N1CCC(=NNS(=O)(=O)c2ccc(C)c([N+](=O)[O-])c2)CC1`, the inhibition is -31.5%.

In the case of `CC(C)CCN1CCN(C2CCN(c3ccc4c(c3)OCO4)CC2)CC1CCO` (configuration not stated), the inhibition was 52.3% (active).

For the compound `COc1ccc(NC(=S)Nc2ccc(N(C)C(C)=O)cc2)cc1`, the inhibition is 17.5%.

For the compound `Nc1ccc2oc(-c3cccc4ccccc34)nc2c1`, the inhibition was 45.3%.

As to `CC(C)OCCCNC(=O)c1ccc(N(C)S(C)(=O)=O)cc1`, the inhibition was 6.8%.

Turning to `COc1ccc(CC(=O)OC(C)CN2CCOCC2)cc1` (configuration not stated), the inhibition is -1.4%.

Take `COc1ccc2c(c1)CCc1sc(NC(=O)c3ccco3)nc1-2`: the inhibition was 60.6% (active).

Consider `O=C(Nc1ccc2[nH]c(=O)[nH]c2c1)Nc1ccc(F)cc1F`, for which the inhibition was 55.8% (active).

For the compound `N#CCCn1c2ccccc2c2nc3ccccc3nc21`, the inhibition was -21.1%.

Take `O=[N+]([O-])c1ccc(C2Nc3cccc4cccc(c34)N2)cc1`: the inhibition is 14.6%.

`CC(=O)Nc1ccc2nc(NC(=O)COc3ccc([N+](=O)[O-])cc3)sc2c1`: the inhibition was 9.4%.

With `CC1(C)C(=O)N(OCc2ccccc2)C(C)(C)C(=O)N1OCc1ccccc1`, the inhibition is -1.9%.

Consider `CC1(C)CC(=O)C2=C(C1)N(c1ccc(F)cc1)C(N)=C(C#N)C2c1cccs1` (configuration not stated), for which the inhibition is 28.6%.

Consider `COCc1ccc(CN2CCc3c([nH]c4ccccc34)C2CC(C)C)o1` (configuration not stated), for which the inhibition is 52% (active).

`Cc1ccc2c(Cl)cc(Cl)c(OCC(=O)O)c2n1`: the inhibition was 9.9%.

In the case of `COc1ccc(Cl)cc1-n1c(C)ccc1C`, the inhibition is -6.6%.

On to `Cc1cccc2cc(CN(CCCN(C)C)C(=S)NCCc3ccccc3)c(=O)[nH]c12`, for which the inhibition is -1.6%.

As to `CC(SC1CCCC1)C(=O)Nc1ccnn1C(C)C` (configuration not stated), the inhibition was -2.4%.

Take `CC(=O)OC1CC(C)(C)N(OC(=O)c2ccccc2)C(C)(C)C1`: the inhibition was -2.2%.

`COc1ccc(C(=O)ON=C2C=C(C)C(=O)C(C)=C2)cc1`: the inhibition was 40.1%.

As for `O=C(O)COc1ccc(/C=N/NC(=O)C2CCCN2S(=O)(=O)c2ccc(Cl)cc2)cc1` (configuration not stated), the inhibition was -3.5%.

As for `CCOc1ccccc1NC(=O)Cn1nnc(-c2ccc(OCC)c(OCC)c2)n1`, the inhibition was -1.1%.

With `Cc1ccc(S(=O)(=O)Nc2ccc(O)c3ncccc23)cc1`, the inhibition is 27.9%.

As to `CCN(CC)c1ccc(/C=N/N2CCN(Cc3ccccc3)CC2)c(O)c1`, the inhibition was 53% (active).

As to `CCN(CC)c1ccc(C=Nc2ccccc2C)c(O)c1`, the inhibition was 66.6% (active).

In the case of `Cc1c(Br)c(=O)oc2c(Br)c(O)ccc12`, the inhibition is -8.7%.

On to `CCCCOC(=O)C1[C@H]2C(=O)N(CCc3ccccc3)C[C@]23C=C[C@H]1O3` (some centres not stated), for which the inhibition was -0.4%.

As to `CCOC(=O)c1c(C)[nH]c(C)c1-c1ccccc1OC`, the inhibition was 1.6%.

Take `CC1CCN(c2ccc(/C=N\Nc3nncn3N)cc2[N+](=O)[O-])CC1`: the inhibition is 43.7%.

In the case of `CCCn1c(O)c(CN2CCCCC2)c(C)c(C#N)c1=O`, the inhibition is 57.4% (active).

For `CCn1c(SCc2nc3sc(C(=O)O)c(C)c3c(=O)[nH]2)nnc1-c1ccc(Cl)cc1`, the inhibition was -1%.

As for `O=C1/C(=C\c2ccc(-c3ccccc3[N+](=O)[O-])o2)C(c2ccccc2)=NN1c1ccccc1`, the inhibition is -2.3%.

For `CC1=CC(=O)C=C(C)C1=NOC(=O)/C=C\c1ccccc1`, the inhibition was 22%.

Consider `Cc1ccc(OCC(=O)NCc2ccco2)c([N+](=O)[O-])n1`, for which the inhibition is 1.9%.

Regarding `COc1ccc(C(=O)N/N=C(\C)CC(=O)N2CCN(C=O)CC2)cc1`, the inhibition is -9.2%.

Regarding `CCCCCC(=O)N/N=C/c1ccccc1[N+](=O)[O-]`, the inhibition is -6.7%.

Take `O=C1C=CC2C(c3ccc4c(c3)OCO4)CC1N2Cc1ccccc1` (configuration not stated): the inhibition is 63.6% (active).

With `COc1ccc(/C=N/NC(=O)c2ccncc2)cc1[N+](=O)[O-]`, the inhibition was -13.2%.

Consider `O=S(=O)(Cc1ccccc1Cl)N1CCCC1`, for which the inhibition was 8.9%.

Take `CC(Cl)c1cc(-c2ncc(C(F)(F)F)cc2Cl)no1` (configuration not stated): the inhibition was -4.3%.

`Cc1nn(C)c(C)c1NC(=O)CC12CC3CC(CC(C3)C1)C2`: the inhibition was -1.3%.

As to `CC1CCCCC1N1CN=C(Nc2nc3ccccc3s2)NC1` (configuration not stated), the inhibition is 8.2%.

For the compound `CC(=O)NC1(C2CCCCC2=O)CCCCC1` (configuration not stated), the inhibition was 4.2%.

With `COc1ccc(NC(=O)CSCc2ccc(C)cc2)cc1`, the inhibition was 1.9%.

With `CC(=Nc1ccccc1C)C1=C(O)CSC1=O`, the inhibition was -8.7%.

In the case of `COc1ccc(OC)c(-c2c3cc(O)c(=O)cc-3oc3cc(O)c(O)cc23)c1`, the inhibition was 55.4% (active).

In the case of `COc1ccc(N2C(=O)/C(=C\c3ccco3)N=C2SCC(=O)N(C(C)C)C(C)C)cc1Cl`, the inhibition was 2.5%.

With `O=C(O)c1cn(Cc2cccnc2)c(=O)c2ccccc12`, the inhibition was 1.5%.

For `CCOC(=O)c1nn(-c2ccc(C)cc2)cc1O`, the inhibition was 1.2%.

Turning to `Cc1ccc2sc(N(CCCN(C)C)C(=O)c3ccc(Br)s3)nc2c1C`, the inhibition was -10.3%.
